Laboratory results reported in PubChem BioAssay (NCATS).
Results filed as inconclusive are left out. Active and inactive are the calls of the source. Calls follow the shape of the dose curve; as a rule, active = well fitted cell-killing curve with a large enough effect; inconclusive = small, poorly fitted or top-dose-only effect, or effect the other way; inactive = no such curve, though single readings can be large or run the other way. Residues, ends and D or L forms follow the SMILES beside them. *: point of attachment. Cbz = O=C(OCc1ccccc1)*

Assay: Quantitative High-Throughput drug screen in 47 multiple myeloma cell lines against the NCATS MIPE library collection: OCIMY7_PLB cell viability assay (AID 1918987); also: nearly all actives have a fitted effect of over 65% in size
Conditions: OCI-MY7 myeloma viability, CellTiter-Glo ATP, 48 h; viability (% of DMSO): at 45.8 µM (top of the series)
Description: PI: Beverly A. Mock Ph.D.
Laboratory of Cancer Biology and Genetics,
Center for Cancer Research, National Cancer Institute,
National Institute of Health, Bethesda, Maryland
Drug resistance and disease progression are common in multiple myeloma (MM) patients, underscoring the need for new therapeutic combinations. […] We hypothesized that effective combinations would reduce MYC expression and enhance p16 activity. […] These preclinical data identify potentially useful drug combinations for evaluation in drug-resistant MM and reveal potential mechanisms of combined drug sensitivity.
Described herein is the primary MIPE qHTS used to cherrypick compounds. Validated compounds were then further tested for potential synergistic activiy.
[1] Peat TJ, Gaikwad SM, Dubois W, Gyabaah-Kessie N, Zhang S, Gorjifard S, Phyo Z, Andres M, Hughitt VK, Simpson RM, Miller MA, Girvin AT, Taylor A, Williams D, D'Antonio N, Zhang Y, Rajagopalan A, Flietner E, Wilson K, Zhang X, Shinn P, Klumpp-Thomas C, McKnight C, Itkin Z, Chen L, Kazandijian D, Zhang J, Michalowski AM, Simmons JK, Keats J, Thomas CJ, Mock BA. Drug combinations identified by high-throughput screening promote cell cycle transition and upregulate Smad pathways in myeloma. Cancer Lett. 2023 Aug 1;568:216284. doi: 10.1016/j.canlet.2023.216284. Epub 2023 Jun 24. PMID: 37356470; PMCID: PMC10408729.
SEQUENCE No. (e.g., 1, 2, 3, etc.); […] (e.g., Cells, Incubation, Reagent, etc.); VALUE and DESCRIPTION.
1; Cells; 5 uL; white, solid bottom 1536-well Greiner assay plate.
2; Compounds; 23 nL; Kalypsis pin tool (Wako USA) equipped with a 1536-well pin head to transfer to the assay plates.
3; Incubation; 48 hours; 37C incubation.
4; Reagent;5uL; CellTiter Glo (Promega).
5; Detector; 425V; Luminescence; Viewlux PerkinElmer.
NOTES (numbers refer to Sequence numbers above)
1. The cell-based screening methods employed in this study were like those previously published. Briefly, the corresponding myeloma cell lines were screened in 1,536-well plates with 500 cells, 5-uL per well for inhibition of cell viability (assessed by measuring ATP levels with CellTiterGlo).
2. NCATS MIPE 4.0 library of approved and investigational drugs were added using the Kalypsis pin tool. Wells treated with DMSO only for 100% viability and media only for 0% viability were used as controls.
3. The assay plates were covered and incubated for 48 hours in a 37C, 5% CO2 incubator with controlled humidity.
4. After 48 hours, CellTilter-GloTM luminescent substrate mix (Promega) reagent was added to the assay plate and plates we incubated for 5 min at room temperature.
5. Signal was measured as median relative luminescence units on a ViewLux (PerkinElmer) multiplate reader.
[1] Heske CM, Davis MI, Baumgart JT, Wilson K, Gormally MV, Chen L, Zhang X, Ceribelli M, Duveau DY, Guha R, Ferrer M, Arnaldez FI, Ji J, Tran HL, Zhang Y, Mendoza A, Helman LJ, Thomas CJ. Matrix Screen Identifies Synergistic Combination of PARP Inhibitors and Nicotinamide Phosphoribosyltransferase (NAMPT) Inhibitors in Ewing Sarcoma. Clin Cancer Res. 2017 Dec 1;23(23):7301-7311. doi: 10.1158/1078-0432.CCR-17-1121. Epub 2017 Sep 12. PMID: 28899971; PMCID: PMC6636827.
Potency is read from the fitted curve at half-maximal effect.

| Compound | Potency | viability (% of DMSO) |
| --- | --- | --- |
| C=CC(=O)N1CCc2ccc(-n3c(=O)ccc4cnc5ccc(-c6cnn(C)c6)cc5c43)cc21 | 0.833 µM (active) | – |
| COc1ccc(C=Cc2cc(OC)c(OC)c(OC)c2)cc1NC(=O)[C@H](N)CO | 0.001 µM (active) | – |
| N#CNC(=NCCCCCCOc1ccc(Cl)cc1)Nc1ccncc1 | – | 3.98% (inactive) |
| Oc1ccc(-c2ccc(-c3cc(Nc4cccc(CNC5CC5)c4)n[nH]3)cc2)c(O)c1 | 4.69 µM (active) | – |
| CC(=O)N1CCN(c2ccc(OCc3nn(C)c(C)c3-c3cccc4c(CCCOc5cccc6ccccc56)c(C(=O)O)n(Cc5cccnc5)c34)cc2)CC1 | 0.001 µM (active) | – |
| CC(=O)[C@]1(O)Cc2c(O)c3c(c(O)c2[C@@H](O[C@H]2C[C@H](N)[C@@H](O)[C@H](C)O2)C1)C(=O)c1ccccc1C3=O | 0.166 µM (active) | – |
| COc1cc(C)c(Sc2cnc(NC(=O)c3ccc(CNC(C)C(C)(C)C)cc3)s2)cc1C(=O)N1CCN(C(C)=O)CC1 (stereo not given) | 3.32 µM (active) | – |
| CCCCCCCCc1ccc(CCC(N)(CO)CO)cc1 | 11.8 µM (active) | – |
| CC(C)(O)CC[C@@H](O)[C@](C)(O)[C@H]1CC[C@@]2(O)C3=CC(=O)[C@@H]4C[C@@H](O)[C@@H](O)C[C@]4(C)[C@@H]3CC[C@]12C | – | 135% (inactive) |
| CC(=O)NCC(=O)N1[C@H]2CC[C@H]1c1cc(Nc3ncc(C(F)(F)F)c(NC4CCC4)n3)ccc12 | 0.0935 µM (active) | – |
| Cn1c(Nc2ccc(C(F)(F)F)cc2)nc2cc(Oc3ccnc(-c4ncc(C(F)(F)F)[nH]4)c3)ccc21 | 3.72 µM (active) | – |
| CN1C(C(=O)Nc2ccccn2)=C(O)c2sc(Cl)cc2S1(=O)=O | 1.32 µM (active) | – |
| COc1ccc(S(=O)(=O)Nc2cccnc2Nc2ccc(O)cc2)cc1 | 0.0372 µM (active) | – |
| CCc1cc(C(C)=NOCc2ccc(C3CCCCC3)c(C(F)(F)F)c2)ccc1CN1CC(C(=O)O)C1 | 16.6 µM (active) | – |
| CN[C@H]1[C@@H](O)[C@@H]2O[C@@H]3O[C@H](C)CC(=O)[C@]3(O)O[C@@H]2[C@@H](NC)[C@H]1O | 8.33 µM (active) | – |
| COC[C@H](NC(=O)c1cnc(C)s1)C(=O)N[C@@H](COC)C(=O)N[C@@H](Cc1ccccc1)C(=O)[C@@]1(C)CO1 | 0.0526 µM (active) | – |
| O=c1[nH]c(=O)n([C@H]2C[C@@H](O)[C@@H](CO)O2)cc1F | 0.59 µM (active) | – |
| C=CCNC1=C2C[C@@H](C)C[C@H](OC)[C@@H](O)[C@@H](C)C=C(C)[C@H](OC(N)=O)[C@@H](OC)C=CC=C(C)C(=O)NC(=CC1=O)C2=O | 0.833 µM (active) | – |
| CCOC(=O)N1CCN([N+]([O-])=NOc2ccc([N+](=O)[O-])cc2C#N)CC1 | 0.59 µM (active) | – |
| O=C(C=CC#Cc1cccc(NS(=O)(=O)c2ccccc2)c1)NO | 0.372 µM (active) | – |

| Compound | Potency | viability (% of DMSO) |
| --- | --- | --- |
| COc1cc(OC)cc(-c2ccc3ncc4ccc(=O)n(-c5ccc(N6CCNCC6)c(C(F)(F)F)c5)c4c3c2)c1 | 1.18 µM (active) | – |
| CC(C=CC1=C(C)CCCC1(C)C)=CC=CC(C)=CC(=O)Nc1ccc(O)cc1 | 4.29 µM (active) | – |
| N#Cc1c(NC(=O)c2cccc3ccccc23)sc2c1CCCC2 | 0.187 µM (active) | – |
| CN(C)c1ccc(C(=O)NCCCCCCC(=O)NO)cc1 | 0.59 µM (active) | – |
| CCNC(=O)c1cc2c(-c3cc(OCCN4CCCC4)c(Cl)cc3Cl)nc(N)nc2s1 | 0.372 µM (active) | – |
| CCCNC(=O)[C@H]1O[C@H]1C(=O)N[C@H](C(=O)N1CCC[C@@H]1C(=O)OC)C(C)CC (stereo not given in full) | 3.32 µM (active) | – |
| CC[C@]12C=CCN3CC[C@@]4(c5cc([C@@]6(C(=O)OC)C[C@H]7C[C@@H](C(C)(F)F)CN(Cc8c6[nH]c6ccccc86)C7)c(OC)cc5N(C)[C@H]4[C@@](O)(C(=O)OC)[C@H]1OC(C)=O)[C@@H]32 | 0.001 µM (active) | – |
| Cc1cncc2cccc(S(=O)(=O)N3CCCN(C(=O)CN)C[C@@H]3C)c12 | 11.8 µM (active) | – |
| CC(C)C[C@@H](C=O)NC(=O)[C@H](CC(C)C)NC(=O)[C@H](CC(C)C)NC(=O)OCc1ccccc1 (Cbz-Leu-Leu-Leu-aldehyde) | 0.296 µM (active) | – |
| C=CC(=O)Nc1cc(NC(=O)c2ccc(C)c(NC(=O)c3ccno3)c2)cc(C(F)(F)F)c1 | 16.6 µM (active) | – |
| O=C(NC1CC1)c1cccc(-c2ccc3c(NC(=O)C4CC4)n[nH]c3c2)c1 | 7.43 µM (active) | – |
| CC(C)(O)[C@H]1CC[C@@](C)([C@H]2[C@@H](O)C[C@@]3(C)[C@@H]4C[C@H](O[C@@H]5O[C@H](CO)[C@@H](O)[C@H](O)[C@@H]5O)[C@H]5C(C)(C)[C@@H](O[C@@H]6OC[C@@H](O)[C@H](O)[C@@H]6O)CC[C@@]56C[C@@]46CC[C@]23C)O1 | – | 179% (inactive) |
| CCN(CC)Cc1ccc2cc(COC(=O)Nc3ccc(C(=O)NO)cc3)ccc2c1 | 0.372 µM (active) | – |
| C[C@@]12C[C@@]3(O)O[C@@H](O1)[C@]1(COC(=O)c4ccccc4)[C@@H]3C[C@@]12O[C@@H]1O[C@H](CO)[C@@H](O)[C@H](O)[C@@H]1O | – | 123% (inactive) |
| CCOC(=O)[C@@H](N)Cc1ccc(-c2cc(O[C@H](c3ccc(Cl)cc3-n3ccc(C)n3)C(F)(F)F)nc(N)n2)cc1 | 11.8 µM (active) | – |
| Cn1cc(CNCC2CCN(c3ncc(C(=O)NO)cn3)CC2)c2ccccc21 | 0.0332 µM (active) | – |
| CCN(C(=O)c1c(O)c2c(Cl)cccc2n(C)c1=O)c1ccccc1 | – | 199% (inactive) |
| CC(C)(N)c1ccc(-c2nc3ccccc3nc2-c2ccccc2)cc1 | 7.43 µM (active) | – |
| CC(C)(O)Cn1c(NC(=O)c2ccc(-c3cn[nH]c3)s2)nc2cc(CN3CCOCC3)ccc21 | 0.332 µM (active) | – |
| COC(=O)C1C2CC3c4[nH]c5cc(OC)ccc5c4CCN3CC2CC(OC(=O)c2cc(OC)c(OC)c(OC)c2)C1OC (stereo not given) | 16.6 µM (active) | – |
